Results: PubChem BioAssay AID449768 (Vanderbilt High Throughput Screening Facility, 2010)
In all, about 110,000 compounds went through this assay and about 1,400 (1.3%) were called active.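 How the source made its calls: active means Z score or B-score, a plate-position-corrected score, falls beyond the plate's 99.7% confidence bounds, in either direction; inactive means both scores lie inside the 99.7% bounds.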 Shown is part of a subset that was picked to be rich in actives.

Molecular target: Sodium-dependent dopamine transporter (Homo sapiens) (UniProt Q01959)
Sequence (Q01959 whole entry, looked up): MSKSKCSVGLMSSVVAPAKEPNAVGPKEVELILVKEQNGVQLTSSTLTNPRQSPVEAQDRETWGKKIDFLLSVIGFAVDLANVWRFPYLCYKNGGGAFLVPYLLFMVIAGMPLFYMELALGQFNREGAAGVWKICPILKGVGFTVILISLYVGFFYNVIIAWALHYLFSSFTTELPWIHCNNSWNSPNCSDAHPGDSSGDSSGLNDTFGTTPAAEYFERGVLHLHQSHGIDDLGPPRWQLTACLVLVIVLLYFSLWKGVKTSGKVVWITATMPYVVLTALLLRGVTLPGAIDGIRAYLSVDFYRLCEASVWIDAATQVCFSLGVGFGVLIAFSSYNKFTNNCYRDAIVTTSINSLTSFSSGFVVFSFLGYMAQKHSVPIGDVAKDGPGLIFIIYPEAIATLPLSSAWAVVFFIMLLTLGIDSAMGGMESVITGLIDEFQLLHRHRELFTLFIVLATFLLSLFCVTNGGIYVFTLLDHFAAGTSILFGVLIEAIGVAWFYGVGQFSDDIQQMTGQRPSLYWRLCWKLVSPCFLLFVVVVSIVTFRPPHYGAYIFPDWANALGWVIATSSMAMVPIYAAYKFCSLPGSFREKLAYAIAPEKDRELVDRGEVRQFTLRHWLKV
Assay: modulators of human DAT uptake with cocaine – cell-based, LLC-PK1 hDAT, [14C]-dopamine uptake, MLSMR, cocaine antagonist project, primary screen (AID 449768);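 further: scored against the spread of the other compound wells on the same plate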
Conditions: LLC-PK1 hDAT cells, [14C]-dopamine uptake with cocaine IC80; at 10 µM; actives deviate in either direction

B-score, inactive:
O=C(Nc1ccon1)c1cccc(Cl)c1 0.0619
CCOC(=O)CNC(=O)CSc1nnc(COc2ccc(Cl)cc2)n1CC 0.0208
O=C(CCCCCn1c(=O)[nH]c2ccccc2c1=O)NCCc1c[nH]c2ccccc12 0.015
CC[C@H](C)[C@@H](C(=O)N1CCNCC1)n1cc([C@@H](N)Cc2ccc(O)cc2)nn1 0.00778
CCO[C@@H]1OC(C(N)=O)=C[C@H](c2ccc(Br)cc2)[C@H]1CCCO -0.185
CN1CCN(C(=O)C2=C[C@H](c3ccc4c(c3)OCO4)C[C@H](OCc3ccc(CO)cc3)O2)CC1 0.0245
Cc1nc(-c2ccccc2)sc1C1(C)CC(c2cccnc2)=NO1 (configuration not stated) 0.641
CCC1(CC)C(=O)C2=C3C1[C@H](C(=O)OC)C=C(C(=O)OC)C[C@H]3[C@H]1C(=O)N(Cc3ccccc3)C(=O)[C@H]1[C@H]2C (some centres not stated) 0.0892
COC(=O)C1=C(C(=O)OC)[C@@H]2N(C)c3ccccc3[C@@]23C[C@@H](C(=O)OC)N(C(C)=O)C3=N1 -0.544
CC1(C)CC[C@]2(C(=O)O)CC[C@]3(C)C(=CCC4[C@@]5(C)CC[C@H](O)C(C)(C)C5[C@H](O)C[C@]43C)[C@@H]2C1 (some centres not stated) 1.56
N#CCc1c(C#N)c(N)nc(N2CCCC2)c1C#N -0.528
CC(N)C12CC3CC(CC(O)(C3)C1)C2 (configuration not stated) -0.549
CCCn1c(SCC(=O)Nc2cccc(C(=O)OCC)c2)nnc1-c1ccoc1C -0.483
CC(Sc1nc2c([nH]c3ccccc32)c(=O)n1C)c1ccccc1 (configuration not stated) 0.73
Cc1nnc2sc(-c3ccco3)nn12 -0.595
CC(=O)N[C@H]1[C@H]([C@H](O)[C@H](O)CO)OC(C(=O)O)=C[C@@H]1O 0.169
CC(C)n1cnc2c(Nc3cccc(Cl)c3)nc(N(CCO)CCCO)nc21 0.4
COc1cc(C(=O)Nc2nccs2)cc(OC)c1OC -0.0124
CCOC(=O)c1[nH]c2ccc(OC)cc2c1NC(=O)N1CCOCC1 2.03
COc1ccc(C(CC(=O)N2CCN(c3ccccc3)CC2)c2c(O)cc(OC)cc2OC)cc1 (configuration not stated) 1.37
Cc1cc(C)cc(NC(=S)NCCc2c[nH]c3ccccc23)c1 2.31
O=C(COc1ccccc1)NCc1ccc2c(c1)OCO2 -0.475
COP1(=O)C[C@@H](O)[C@@H](O)[C@@H](COCc2ccccc2)O1 (some centres not stated) -0.427
O=C1N[C@H](Cc2ccccc2)C(=O)N[C@H]1Cc1cn(S(=O)(=O)c2ccccc2)c2ccccc12 -1.21
CC(C)(C)n1nc(Cc2cccc3ccccc23)c(C#N)c1N -0.00603
COc1ccccc1C1=CC(=O)CCC1 -0.483
O=[N+]([O-])c1ccccc1NCc1ccc(Cl)cc1 -0.347
COc1ccc(CN2[C@@H](CC(=O)O)c3cc(F)ccc3S2(=O)=O)cc1 1.13
CC(C)=CCc1c(O)c(CC=C(C)C)c2occ(-c3ccc(O)cc3)c(=O)c2c1O 1.79
CCn1c(SCC(=O)Nc2nc3ccc(OC)cc3s2)nnc1-c1ccoc1C 0.56
Cc1ccc(C(=O)N/N=C/c2sc(=O)n(Cc3cccc(C(=O)O)c3)c2Cl)cc1 0.653
CC1(c2nnc(-c3ccncc3)o2)CC(c2cccnc2)=NO1 (configuration not stated) -0.313
COC(=O)c1sc(NC(=O)c2ccc(OC)cc2OC)nc1C -0.655
CC(C)[C@@H]1NC(=O)c2cc([N+](=O)[O-])cc(I)c2NCCC[C@@H](C(=O)NC(CC(=O)O)C(N)=O)NC(=O)[C@H](CO)NC1=O (some centres not stated) -0.454

B-score, active:
CCSc1nc2c(c(=O)[nH]1)C(c1cccnc1)C(C(=O)OC(C)C)=C(C)N2 (configuration not stated) 2.12
C[C@]1(C(=O)NCCc2c[nH]c3ccccc23)C=C[C@@H](Cc2ccccc2)N1C(=O)c1ccccc1 2.48
CCS(=O)(=O)Nc1cc(C(=O)OC)ccc1C(=O)OC 6.13
COC(=O)CCCCCN1C(=O)NC(c2ccc(-c3ccccc3)cc2)C(C(=O)OCc2ccccc2)=C1C (configuration not stated) -5.33
COc1ccc(NC(=O)ON=C2c3ccccc3-c3ccccc32)cc1 3.84
O=C(NCCC1=CCCCC1)C1CCN(Cc2cnn(-c3ccccc3)c2-n2cccc2)CC1 3.85
Cc1noc(C)c1CSCC(=O)Nc1nc2ccc(Oc3ccccc3)cc2s1 3.18
O=C(Nc1nc2ccc(S(=O)(=O)N3CCCC3)cc2s1)C1CCCO1 (configuration not stated) 2.39
